# Results from the supplement of paper PMC8728848.
# Many of the other results were omitted from the sample, so the strongest signals are more common in it than they were.
# Experiments:
# Experiment in all cases: glycan array binding signal (z-score within array); higher = stronger binding
# Conditions in all cases: glycan notation: IUPAC condensed, linker removed
# [1] = target: Fuc(a1-2)Gal(b1-3)GalNAc(b1-3)Gal
# Method in brief: (§1)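 Columns mapping to the same glycan were averaged after glycan names were converted to IUPAC-condensed notation. The data come from 3228 arrays in the Consortium for Functional Glycomics database, limited to those with an available protein sequence. Binding is reported as a within-array Z-score averaged across arrays of one protein sequence and across linkers.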
# [2] = target: Fuc(a1-2)Gal(b1-3)GlcNAc(b1-2)Man(a1-3)[Fuc(a1-2)Gal(b1-3)GlcNAc(b1-2)Man(a1-6)]Man(b1-4)GlcNAc(b1-4)[Fuc(a1-6)]GlcNAc
# Method in brief: as §1
# [3] = target: Fuc(a1-2)Gal(b1-4)[Fuc(a1-3)]GlcNAc(b1-3)[Neu5Ac(a2-6)Gal(b1-4)GlcNAc(b1-6)]Gal(b1-4)Glc
# Method in brief: as §1
# [4] = target: Fuc(a1-2)Gal6S(b1-4)Glc6S
# Method in brief: as §1
# [5] = target: Fuc(a1-2)[Gal(a1-3)]Gal(b1-3)GlcNAc(b1-2)Man(a1-3)[Fuc(a1-2)[Gal(a1-3)]Gal(b1-3)GlcNAc(b1-2)Man(a1-6)]Man(b1-4)GlcNAc(b1-4)GlcNAc
# Method in brief: as §1
# [6] = target: Fuc(a1-2)[Gal(a1-3)]Gal(b1-3)GlcNAc(b1-2)Man(a1-3)[Fuc(a1-2)[Gal(a1-3)]Gal(b1-3)GlcNAc(b1-2)Man(a1-6)]Man(b1-4)GlcNAc(b1-4)[Fuc(a1-6)]GlcNAc
# Method in brief: as §1
# [7] = target: Fuc(a1-2)[Gal(a1-3)]Gal(b1-4)[Fuc(a1-3)]GlcNAc(b1-3)GalNAc
# Method in brief: as §1
# [8] = target: Fuc(a1-2)[GalNAc(a1-3)]Gal(b1-4)Glc
# Method in brief: as §1
# [9] = target: Fuc(a1-3)[Gal(b1-4)]GlcNAc
# Method in brief: as §1
# [10] = target: Fuc(a1-3)[GalNAc(b1-4)]GlcNAc6S
# Method in brief: as §1
# Fuc(b1-3)GlcNAc = target: Fuc(b1-3)GlcNAc
# Method in brief: as §1
# [11] = target: Gal(a1-3)Gal(b1-4)GlcNAc(b1-3)GalNAc
# Method in brief: as §1
# [12] = target: Gal(a1-3)Gal(b1-4)[Fuc(a1-3)]GlcNAc(b1-2)Man(a1-3)[Gal(a1-3)Gal(b1-4)[Fuc(a1-3)]GlcNAc(b1-2)Man(a1-6)]Man(b1-4)GlcNAc(b1-4)GlcNAc
# Method in brief: as §1
# [13] = target: Gal(a1-4)Gal(b1-3)GlcNAc(b1-2)Man(a1-3)[Gal(a1-4)Gal(b1-3)GlcNAc(b1-2)Man(a1-6)]Man(b1-4)GlcNAc(b1-4)GlcNAc
# Method in brief: as §1
# [14] = target: Gal(a1-4)Gal(b1-4)GlcNAc(b1-3)Gal(b1-4)Glc
# Method in brief: as §1
# Gal(b1-3)Gal(b1-4)GlcNAc = target: Gal(b1-3)Gal(b1-4)GlcNAc
# Method in brief: as §1
# Gal(b1-3)GalNAc(b1-3)Gal = target: Gal(b1-3)GalNAc(b1-3)Gal
# Method in brief: as §1
# [15] = target: Gal(b1-3)GalNAc(b1-4)Gal(b1-4)Glc
# Method in brief: as §1
# Gal(b1-3)GlcNAc(b1-2)Man = target: Gal(b1-3)GlcNAc(b1-2)Man
# Method in brief: as §1
# [16] = target: Gal(b1-3)GlcNAc(b1-3)Gal(b1-4)GlcNAc(b1-2)[Gal(b1-3)GlcNAc(b1-3)Gal(b1-4)GlcNAc(b1-6)]Man(a1-6)[Gal(b1-3)GlcNAc(b1-3)Gal(b1-4)GlcNAc(b1-2)Man(a1-3)]Man(b1-4)GlcNAc(b1-4)[Fuc(a1-6)]GlcNAc
# Method in brief: as §1
# [17] = target: Gal(b1-3)GlcNAc(b1-3)GalNAc
# Method in brief: as §1
# [18] = target: Gal(b1-3)[Neu5Ac(b2-6)]GalNAc
# Method in brief: as §1
# [19] = target: Gal(b1-4)GalNAc(b1-3)[Fuc(a1-2)]Gal(b1-4)GlcNAc
# Method in brief: as §1
# Gal(b1-4)Glc6S = target: Gal(b1-4)Glc6S
# Method in brief: as §1
# [20] = target: Gal(b1-4)GlcNAc(b1-2)[Gal(b1-4)GlcNAc(b1-4)]Man(a1-3)[Gal(b1-4)GlcNAc(b1-2)[Gal(b1-4)GlcNAc(b1-6)]Man(a1-6)]Man(b1-4)GlcNAc(b1-4)GlcNAc
# Method in brief: as §1
# [21] = target: Gal(b1-4)GlcNAc(b1-3)Gal(b1-4)GlcNAc(b1-2)Man(a1-3)[Gal(b1-4)GlcNAc(b1-3)Gal(b1-4)GlcNAc(b1-2)Man(a1-6)]Man(b1-4)GlcNAc(b1-4)[Fuc(a1-6)]GlcNAc
# Method in brief: as §1
# [22] = target: Gal(b1-4)GlcNAc(b1-3)Gal(b1-4)GlcNAc(b1-3)Gal(b1-4)GlcNAc(b1-3)Gal(b1-4)GlcNAc(b1-3)Gal(b1-4)GlcNAc(b1-2)[Gal(b1-4)GlcNAc(b1-3)Gal(b1-4)GlcNAc(b1-3)Gal(b1-4)GlcNAc(b1-3)Gal(b1-4)GlcNAc(b1-3)Gal(b1-4)GlcNAc(b1-6)]Man(a1-6)[Gal(b1-4)GlcNAc(b1-3)Gal(b1-4)GlcNAc(b1-3)Gal(b1-4)GlcNAc(b1-3)Gal(b1-4)GlcNAc(b1-3)Gal(b1-4)GlcNAc(b1-2)Man(a1-3)]Man(b1-4)GlcNAc(b1-4)[Fuc(a1-6)]GlcNAc
# Method in brief: as §1
# [23] = target: Gal(b1-4)GlcNAc(b1-3)[Fuc(a1-3)GlcNAc(b1-6)]Gal(b1-4)Glc
# Method in brief: as §1
# [24] = target: Gal(b1-4)GlcNAc(b1-6)Gal(b1-4)GlcNAc
# Method in brief: as §1
# Gal3S(b1-4)Glc = target: Gal3S(b1-4)Glc
# Method in brief: as §1
binder,measurement,setting,value
FimA-N3 (Actinomyces oris) (protein) MHHHHHHSSGVDLGTENLYFQSNAGLQGAQFQLYKAKNAYANTCSNEKEGAPIAINGQTTLTTDAQGAIDIKGLFISDSIDGADRDNQVNAMERCYVLVETKAPAGYVLPAGNGAATPVKVKAGEETTDN,glycan array binding signal (z-score),[1],5.62
same,glycan array binding signal (z-score),[2],-0.196
same,glycan array binding signal (z-score),[3],-0.472
same,glycan array binding signal (z-score),[4],0.307
same,glycan array binding signal (z-score),[5],-0.378
same,glycan array binding signal (z-score),[6],-0.364
same,glycan array binding signal (z-score),[7],0.505
same,glycan array binding signal (z-score),[8],-0.493
same,glycan array binding signal (z-score),[9],-0.369
same,glycan array binding signal (z-score),[10],4.08
same,glycan array binding signal (z-score),Fuc(b1-3)GlcNAc,-0.128
same,glycan array binding signal (z-score),[11],0.243
same,glycan array binding signal (z-score),[12],-0.667
same,glycan array binding signal (z-score),[13],-0.264
same,glycan array binding signal (z-score),[14],-0.388
same,glycan array binding signal (z-score),Gal(b1-3)Gal(b1-4)GlcNAc,0.999
same,glycan array binding signal (z-score),Gal(b1-3)GalNAc(b1-3)Gal,-0.367
same,glycan array binding signal (z-score),[15],3.23
same,glycan array binding signal (z-score),Gal(b1-3)GlcNAc(b1-2)Man,-0.37
same,glycan array binding signal (z-score),[16],2.94
same,glycan array binding signal (z-score),[17],-0.259
same,glycan array binding signal (z-score),[18],-0.563
same,glycan array binding signal (z-score),[19],-0.587
same,glycan array binding signal (z-score),Gal(b1-4)Glc6S,-0.058
same,glycan array binding signal (z-score),[20],-0.618
same,glycan array binding signal (z-score),[21],-0.021
same,glycan array binding signal (z-score),[22],4.26
same,glycan array binding signal (z-score),[23],-0.038
same,glycan array binding signal (z-score),[24],-0.237
same,glycan array binding signal (z-score),Gal3S(b1-4)Glc,0.681
